# Mtb hypoxia inh = reduces hypoxia-regulated biosensor signal in M. tuberculosis; M. tuberculosis hypoxia-regulated fluorescent reporter, fluorescence; fluorescence inhibition, % (no concentration beside the values); 0.1% of 300,000 active; in the data active means fluorescence inhibition mostly above about 23%, no sharp cut-off; inactive means mostly below about 17%
# Rv3671c inh = inhibitors of M. tuberculosis serine protease Rv3671c; P9WHR9; inhibition, % at 5.96 µM; 0.048% of 320,000 active; in the data active means inhibition above about 38%;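 further: extracellular domain of Rv3671c used as enzyme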
# FadD28 FP inh = blocks FadD28 binding to the bisubstrate probe; 0.22% of 360,000 active; inhibition, % at 12.5 µM; fluorescence polarization; in the data active means inhibition above about 8.5%, passing the limit was not always enough
# RecA intein inh = inhibitors of M. tuberculosis RecA intein splicing | cell-free RecA intein splicing, fluorescence | inhibition, % (test concentration not listed) | 0.75% of 290,000 active | AID 2221; in the data active means inhibition above about 30%
# Mtb betalactam = beta-lactam sensitization of Mtb H37Rv | M. tuberculosis H37Rv growth with meropenem, percent inhibition | 0.27% of 330,000 active | AID 434955 | inhibition, % at 25 µM; call rule not given here;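 further: growth measured after seven days incubation then overnight dye step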
# Mtb UGM inh = blocks M. tuberculosis UGM enzyme. purified UGM, fluorescence polarization probe displacement. inhibition, % at 10 µM. 0.06% of 320,000 active. AID 504406; in the data active means inhibition above about 10%, passing the limit was not always enough
# Target sequence (P9WIQ1 whole entry, looked up): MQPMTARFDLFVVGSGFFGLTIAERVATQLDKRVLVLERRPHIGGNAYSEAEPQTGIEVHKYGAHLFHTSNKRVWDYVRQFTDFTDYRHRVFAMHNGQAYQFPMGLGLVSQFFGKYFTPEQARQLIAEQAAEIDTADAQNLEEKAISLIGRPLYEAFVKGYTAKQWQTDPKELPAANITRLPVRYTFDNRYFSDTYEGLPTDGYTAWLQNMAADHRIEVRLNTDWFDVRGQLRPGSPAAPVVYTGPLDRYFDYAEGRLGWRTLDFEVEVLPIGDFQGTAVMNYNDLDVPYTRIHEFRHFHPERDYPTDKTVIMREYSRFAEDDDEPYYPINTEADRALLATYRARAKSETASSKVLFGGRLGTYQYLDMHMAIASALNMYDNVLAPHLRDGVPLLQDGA
# Hits are given with their value; n = inactive; u = inconclusive; x = no result given. A selection: hits, their analogues and other compounds. The true share with any hit is near 0.92%.
SMILES,Mtb hypoxia inh,Rv3671c inh,FadD28 FP inh,RecA intein inh,Mtb betalactam,Mtb UGM inh
COc1ccc(-n2nc3c(c2NC(=O)C2CC2)CS(=O)(=O)C3)cc1,n,n,n,n,n,n
COc1ccccc1NC(=O)C1CCN(S(=O)(=O)c2cccs2)CC1,x,n,n,x,n,17
CC(=O)NS(=O)(=O)c1ccc(Nc2ccc([N+](=O)[O-])c3nonc23)cc1,38,n,n,n,n,n
C#CCOCCOCCOCCNc1nc(N2CCN(C(=O)CCCCCCCCCCNC(=O)[C@H]([C@@H](C)CC)n3cc(CCCCN=C(N)N)nn3)CC2)nc(N2CCN(C(=O)CCCCCCCCCCNC(=O)[C@@H]([C@H](C)O)n3cc(C)nn3)CC2)n1,x,n,15,x,n,n
O=C(NN1C(=O)/C(=C/c2ccc(O)c([N+](=O)[O-])c2)SC1=S)c1ccccc1Cl,n,n,20.7,n,n,n
Cn1c(=O)c2cc(NC(=S)NC3CCCCC3)ccc2n1Cc1ccc(Cl)cc1,x,x,17,x,x,x
CC1(C)Cc2ccccc2C(Nn2cnnc2)=N1,n,n,n,n,n,n
Cc1cccc(-c2cc(NC=O)c3ncc(-c4cccc(C(=O)N(C)C)c4)n3c2)c1,x,x,n,x,x,x
Oc1ccccc1N=Cc1sc2ccccc2c1Cl,37,n,n,n,n,n
CC(C)CS(=O)(=O)C1=NN2C(=N)/C(=C\c3ccc(OC(=O)c4ccco4)cc3)C(=O)N=C2S1,x,n,n,40.1,n,n
CCOC(=O)C1Nc2c(F)cc(C)cc2C2c3ccccc3CC12 (stereo not drawn),n,n,n,45,n,n
Cc1ccc(O)c(N=Cc2sc3ccccc3c2Cl)c1,n,n,n,n,u,n
N=C1/C(=C\c2ccc(OC(=O)c3ccc(F)cc3)cc2)C(=O)N=C2SC(N3CCOCC3)=NN12,n,n,n,39.3,n,n
C#CCOCCOCCOCCNc1nc(N2CCN(C(=O)CCCCCCCCCCNC(=O)[C@@H](CCSC)n3cc(CCO)nn3)CC2)nc(N2CCN(C(=O)CCCCCCCCCCNC(=O)[C@H](CCCN=C(N)N)n3cc(C[C@@H](C)CC)nn3)CC2)n1,x,n,11,x,n,n
Cc1nn(-c2ccccc2)c(N)c1C1(O)C(=O)N(C(C)C)c2ccccc21 (stereo not drawn),n,n,n,n,n,n
Cc1cc(NS(=O)(=O)c2ccc3c(c2)OCCO3)no1,n,n,n,n,n,n
COc1ccc(NC(=O)CCN2CCN(S(=O)(=O)c3ccc(OC)cc3)CC2)cc1,n,n,n,n,n,n
COc1cc(NC(=O)COC(=O)CNC(=O)c2ccc(C)cc2)c(C)cc1[N+](=O)[O-],n,n,n,n,n,n
O=S(=O)(O)c1cc(O)c2cc(Nc3ccccc3)ccc2c1,n,x,28.1,x,x,x
O=S(=O)(Nc1cc(Sc2cccc3cccnc23)c(O)c2ccccc12)c1ccc(F)cc1,x,n,x,n,n,n
Cc1[nH]n(C(N)=S)c(=O)c1C(c1ccccc1)C(C#N)C#N (stereo not drawn),x,n,n,43,n,n
COc1ccc(S(=O)(=O)O)cc1P(=O)(c1ccccc1)c1ccccc1,n,n,n,n,n,n
COC1=C(Nc2ccc(OC)cc2)C(=O)c2ccccc2C1=O,n,n,n,n,n,n
COc1cccc(NC(=O)Cn2c(=O)oc3cc(S(=O)(=O)N4CCCC4)ccc32)c1,n,n,24,n,n,n
Cn1c2ccccc2c2cc(C(=O)NNC(=O)CCl)sc21,n,n,n,33,n,n
SMILES,Mtb hypoxia inh,Rv3671c inh,FadD28 FP inh,RecA intein inh,Mtb betalactam,Mtb UGM inh
C=CCn1c(-c2cccnc2Cl)nc2cc(Cl)c(Cl)cc21,n,n,n,n,n,n
CCOc1cc(/C=C2/C(=N)N3C(=NC2=O)SN=C3S(=O)(=O)C(C)C)ccc1OC(=O)c1ccco1,n,n,n,31.8,n,n
COc1cc(/C=C2\SC(=S)N(NC(=O)c3ccccc3O)C2=O)ccc1O,n,n,11.5,n,n,n
CCOC(=O)c1cc(-c2ccc(/C=C3/C(=O)NC(=O)C(C#N)=C3C)o2)ccc1Cl,n,n,15,n,n,n
COc1ccc2c(c1)c1nc3ccccc3nc1n2CC(=O)OC(C)C,n,n,n,n,n,19
COc1ccc(-n2nc(C(=O)NCC(=O)NC3CCCC(C)C3C)c3ccccc3c2=O)c(OC)c1 (stereo not drawn),35,n,n,n,n,n
Cc1ccc(/C=C2\SC(=S)N(/N=C/c3cc([N+](=O)[O-])ccc3O)C2=O)o1,x,n,26.2,n,n,n
CCCSC1=N/C(=C\c2ccc([N+](=O)[O-])o2)C(=O)S1,n,x,12,x,x,x
COCc1[nH]nc2c1C(c1ccc(OC)cc1)C(C#N)=C(N)O2 (stereo not drawn),n,n,n,58.4,n,n
Cc1ccc(C2N3CC4([N+](=O)[O-])CN2CC([N+](=O)[O-])(C3)C4(C)C)cc1 (stereo not drawn),n,n,n,n,n,n
COc1ccc(-c2[nH]n(-c3ccc([N+](=O)[O-])cc3)c(=O)c2C=NCc2ccc(F)cc2)cc1,n,n,n,n,n,n
COC(=O)Nc1ccc(S(=O)(=O)N2CCC(Cc3ccccc3)CC2)cc1,n,n,n,n,u,n
COc1ccc(C(=S)NCS(=O)(=O)c2ccc(C)cc2)cc1,n,n,n,n,n,n
CCOc1ccc2[nH]c(=O)c(CN(Cc3cccs3)Cc3nnnn3C(C)(C)C)cc2c1,n,n,n,n,n,n
O=c1[nH]c(=O)n(C2CCCCCC2)c(O)c1C=NCc1ccc(F)cc1,x,n,n,n,n,n
O=C(CSc1ccc(-c2ccc(Cl)cc2)nn1)Nc1ccc2c(c1)OCCO2,n,n,n,n,n,n
CC1CCN(C2=NN3C(=N)/C(=C\c4ccc(OC(=O)c5ccco5)cc4)C(=O)N=C3S2)CC1,x,n,n,n,n,n
CCCCN(C(=O)c1cc(CC)c(C)s1)c1c(N)n(CC(C)C)c(=O)[nH]c1=O,n,n,n,n,n,n
CCCOC(=O)c1ccc(NC(=O)c2cc(OC)c(OC)c(OC)c2Br)cc1,n,n,13,n,n,n
COc1ccc(OC)c(NC(=O)CSc2ncnc3sc(C)cc23)c1,x,x,14,x,x,x
O=C(NN1C(=O)/C(=C/c2cc([N+](=O)[O-])ccc2O)SC1=S)c1ccccc1O,x,51.7,x,n,n,n
Cc1csc(N/N=C/c2ccc(O)c([N+](=O)[O-])c2)n1,x,n,9.3,n,n,n
O=C(CN1CCN(Cc2ccccc2)C1=O)NCc1ccc(Cl)cc1,x,n,n,n,n,n
COc1cc(/C=C/CN2CCC(CO)(CC3CCCCO3)CC2)ccc1O (stereo not drawn),n,n,n,n,n,n
COC(=O)c1ccc(-n2c(C)cc(C(=O)CCl)c2C)cc1,n,n,n,35,n,n
O=C(CCN1C(=O)S/C(=C/c2ccccc2)C1=O)Nc1ccc(C(=O)O)c(O)c1,x,n,n,n,n,n
Cc1ccc(C)c(NC(=O)CCC(=O)NN=C2CCCC2)c1,n,x,n,n,n,n
O=C1CC(C(=O)NCc2ccccc2)N=C(N2CCCCC2)N1 (stereo not drawn),n,n,n,x,n,n
COc1cc2[nH]c3c(N4CCN(c5ccccn5)CC4)ncnc3c2cc1OC,n,n,9.1,n,n,n
COC(=O)c1cccc(S(=O)(=O)N2CCOCC2)c1,n,n,n,n,u,n
